Source: PubChem BioAssay AID463173 (ICCB-Longwood Screening Facility, Harvard Medical School, 2010)
About 4,300 (8.3%) of roughly 52,000 compounds were called active. For the sample, actives were picked, then their nearest neighbours and some compounds at random. Unmarked numbers belong to inactive results. Cut-off read from the data, not from the text of the source: active = survival mostly below about 52% (no sharp cut-off); inactive = mostly above about 56%.

test system: DeltatarO mutant; test: growth inhibition of S. aureus wild type versus tarO mutant, primary screen, teichoic acid synthesis inhibitors, RN4220, OD600 (AID 463173); details: OD600, 18 h, active compounds read low, screened at 18.75 µg/mL (by protocol)

Row | Compound | survival
1 | COC(=O)c1c(-c2cccs2)csc1NC(=O)COc1ccccc1 | 78%
2 | COc1cccc(OCCn2c(-c3ccc(Cl)cc3)nc3ccccc3c2=O)c1 | 51%
3 | CC(C)c1ccc(OCc2cc(=O)n3c4c(sc3n2)CCCC4)cc1 | 73%
4 | CCn1ccc2cc(S(=O)(=O)N3CCCN(C(=O)Nc4ccc(C)cc4)CC3)ccc21 | 73%
5 | O=C(CSc1nc2ccccc2n1CC(=O)Nc1ccc(F)cc1F)Nc1ccc(F)cc1 | 89%
6 | CC(C)CC(=O)Nc1nnc(S(=O)(=O)N2CCCCCC2)s1 | 109%
7 | Cc1noc(-c2ccc(N3CCCCC3C)c([N+](=O)[O-])c2)n1 (stereo not drawn) | 108%
8 | CCOC(=O)c1cc(-c2ccccc2)n(CCC(=O)Nc2ccc(OC)c(Cl)c2)c1C | 92%
9 | CC(C)Sc1ncc(Cl)c(C(=O)N(Cc2ccc(F)cc2)C2CCS(=O)(=O)C2)n1 (stereo not drawn) | 76%
10 | O=C(N/N=C/c1ccc(F)cc1)c1ccc(NC(=O)C2CC2)cc1 | 105%
11 | COc1ccc(NC(=O)CCn2c(=O)c3cccn3c3ccccc32)c(OC)c1 | 47% (active)
12 | Cc1ccccc1Cn1c(CN2CCN(c3cc(Cl)ccc3C)CC2)nc2c1c(=O)[nH]c(=O)n2C | 106%
13 | COCCn1c(=N)c(C(=O)NCc2ccco2)cc2c(=O)n3cc(C)ccc3nc21 | 69%
14 | O=C(CSc1ncn(-c2ccccc2)n1)NC1CCCCC1 | 61%
15 | CCN(c1ccccc1)S(=O)(=O)c1ccc(F)c(C(=O)Nc2ccc(C)cc2)c1 | 100%
16 | COc1ccc(C(=O)Nc2c(C(=O)c3ccccc3)oc3ccccc23)cc1 | 72%
17 | CSc1ccc(-c2ccc3c(c2)OCCO3)nn1 | 91%
18 | Cc1cccc(CN2C(=O)c3ccccc3Sc3ccc(C(=O)NCc4ccco4)cc32)c1 | 102%
19 | CCc1cccc(CC)c1NC(=O)c1c(C)oc2ccc(O)c(CN3CCOCC3)c12 | 90%
20 | COc1ccccc1NC(=O)Cn1c(=O)n(Cc2ccco2)c(=O)c2oc3ccccc3c21 | 67%
21 | CC(=O)N1c2ccccc2C(=O)C1N1CCN(c2cccc(C)c2C)CC1 (stereo not drawn) | 80%
22 | O=C(NCc1ccccc1Br)c1ccc2c(c1)nc1n2CCOC1 | -1% (active)
23 | CCN(c1ccc(OC)cc1)S(=O)(=O)c1nnc(NC(=O)c2ccccc2C)s1 | 37% (active)
24 | CCS(=O)(=O)NCCc1csc2nc(-c3ccc(C)cc3)nn12 | 83%
25 | COc1ccccc1NC(=O)c1c(C)cc(C)nc1SCC(=O)c1ccc(Cl)cc1 | 93%

Row | Compound | survival
26 | COc1ccccc1C(=O)NCCn1cc(SCc2ccc(C)cc2)c2ccccc21 | 22% (active)
27 | CCC1CN(C(=O)NCc2cccc(OC)c2)c2cc(Cl)ccc2O1 (stereo not drawn) | 43% (active)
28 | Cc1ccc2oc(-c3ccc(NC(=O)c4oc5ccc(Cl)cc5c4C)cc3)nc2c1 | 66%
29 | CCc1nn(CC(=O)NC(C)CC)c(=O)c2cc3c(OC)cccc3n12 (stereo not drawn) | 128%
30 | O=C(Nc1ccc(C(F)(F)F)cc1)c1cc(S(=O)(=O)NC2CCCCC2)ccc1F | 92%
31 | COc1ccc(-c2nc3ccccc3o2)cc1NC(=O)c1cc([N+](=O)[O-])ccc1N1CCOCC1 | 44% (active)
32 | CCCNc1nc2c(c(=O)n(C)c(=O)n2C)n1CC(O)COc1ccccc1 (stereo not drawn) | 62%
33 | Cc1ccc(C(=O)CCC(=O)Nc2ccc(C)cc2C)cc1 | 115%
34 | COc1cc(Cl)c(C)cc1NC(=O)c1cnc(N2CCCCC2)c2ccccc12 | 115%
35 | CCOC(=O)C1=C(SCC)c2cc3c(n2C1=O)CCCC3 | 83%
36 | CCCSc1ncc(Cl)c(C(=O)Nc2c(C(=O)Nc3ccc(C)cc3)oc3ccccc23)n1 | 62%
37 | COc1cc(C)ccc1OCCn1c(-c2ccc(Cl)cc2)nc2ccccc2c1=O | 62%
38 | CC1CN(C(=O)Nc2ccc(C(=O)NCCc3ccccc3Cl)cc2)c2ccccc2S1 (stereo not drawn) | 61%
39 | Cc1ccccc1CS(=O)(=O)Cc1ccc(C(=O)NCc2ccc(F)cc2)o1 | 47% (active)
40 | O=C(Nc1ccc(C(F)(F)F)cc1)N1CCC(N2CCCCC2)CC1 | 108%
41 | CCOc1ccccc1CN(CCc1ccc2c(c1)OCO2)Cc1cc(OC)c(OC)cc1OC | 56%
42 | CCOC(=O)C1CCCN(C(=O)c2c(C)nn(-c3ccc(F)cc3)c2-n2cccc2)C1 (stereo not drawn) | 113%
43 | CCOC(=O)c1ccc(NC(=O)C2CC(=O)N3CCCN=C3S2)cc1 (stereo not drawn) | 94%
44 | COc1ccc(C(=O)Nc2ccc3nc(SCc4ccc(C)cc4)sc3c2)cc1 | 88%
45 | COC(=O)c1ccc(OCC2c3cc(OC)c(OC)cc3CCN2C(=O)COc2ccc(Cl)cc2)cc1 (stereo not drawn) | 78%
46 | O=C(Nc1sc2c(c1C(=O)Nc1ccccc1Cl)CCCC2)c1ccccc1F | 48% (active)
47 | Cc1ccccc1CNC(=O)CN1CCSc2ccccc21 | 89%
48 | CCOc1ccc(-n2c(=O)c3c(C)c(C)sc3n(CC(=O)N3CCC(C)CC3)c2=O)cc1 | 71%
49 | CC(C)CCNC(=O)c1cn(C)c2ccc(S(=O)(=O)N3CCCC3)cc2c1=O | 138%
50 | CCOC(=O)c1cc(S(=O)(=O)N2CCN(c3ccccc3F)CC2)[nH]n1 | -5% (active)

Row | Compound | survival
51 | Cc1ccc(CSc2nc3ccsc3c(=O)n2CCC(C)C)cc1 | -5% (active)
52 | CCCCN(CC)C(=O)c1nn(-c2ccc(OC)cc2)c(=O)c2c1c1ccccc1n2C | 82%
53 | Cc1ccccc1C(=O)Nc1nc2c(s1)CC(C(C)(C)C)CC2 (stereo not drawn) | 115%
54 | Cc1ccc2oc(C(=O)N(Cc3cccc(F)c3)C3CCS(=O)(=O)C3)c(C)c2c1 (stereo not drawn) | 76%
55 | COc1ccc(N2C(=O)CSC23C(=O)N(CC(=O)NC2CCCCC2)c2ccccc23)cc1 (stereo not drawn) | 83%
56 | COc1ccc(OC)c(NC(=O)COCc2cc(-c3ccc(F)cc3)on2)c1 | 93%
57 | O=C1CSC(c2ccccc2)N1Nc1nc(N2CCOCC2)nc(N2CCOCC2)n1 (stereo not drawn) | 101%
58 | O=C(Nc1nnc(S(=O)(=O)N2CCOCC2)s1)c1ccc(F)cc1 | 78%
59 | O=C(O)c1cccc(N2C(=O)c3cccnc3C2=O)c1 | 83%
60 | CNS(=O)(=O)c1cc(-c2nnc(Nc3cc(C)ccc3C)c3ccccc23)ccc1C | 69%
61 | COc1ccccc1/C=C/c1nc(C#N)c(NCc2ccccc2)o1 | 83%
62 | Cc1ccc(NC(=O)C2CCC(CNS(=O)(=O)c3cccc4nsnc34)CC2)c(C)c1 (stereo not drawn) | 95%
63 | COc1ccc(OC)c(N=c2oc3cc(O)ccc3cc2C(=O)Nc2ccccn2)c1 | 70%
64 | CCN1c2ccccc2-c2nc(SCC(=O)Nc3cc(OC)cc(OC)c3)ncc2S1(=O)=O | 37% (active)
65 | Fc1ccccc1N1CCN(c2c3c(nc4nncn24)CCC3)CC1 | 81%
66 | CCn1cc(C(=O)NCCc2ccc(Cl)cc2)c(=O)c2cc(S(=O)(=O)N(C)C3CCCCC3)ccc21 | 84%
67 | Cc1c(C(=O)Nc2ccc(-n3c(C)nc4ccccc4c3=O)cc2)cccc1[N+](=O)[O-] | 99%
68 | COc1ccc(C(=O)NCCn2cc(SC(C)c3ccccc3)c3ccccc32)cc1OC (stereo not drawn) | 61%
69 | COC(=O)c1cccc(CN2C(=O)SC(Nc3ccccc3C)C2=O)c1 (stereo not drawn) | 133%
70 | CCN(CC)Cc1c(NC(=O)c2ccc(OC)cc2)sc2c1CCCC2 | 71%
71 | COc1ccc(NC(=O)CCNS(=O)(=O)c2cccc3nonc23)c(OC)c1 | 50% (active)
72 | Cc1cc(C)cc(NC(=O)C2CCCN2S(=O)(=O)c2ccc3nc(-c4ccccc4)[nH]c3c2)c1 (stereo not drawn) | 38% (active)
73 | Cc1ccccc1CN1CCCN(CC(=O)Nc2c(C)cccc2C)S1(=O)=O | 93%
74 | COCCNC(=O)C(=O)NCC(c1ccc2c(c1)OCO2)N1CCOCC1 (stereo not drawn) | 0% (active)
75 | Cc1ccc(NC(=O)CSc2cc(=O)n(C)c3ccc(Cl)cc23)c(Br)c1 | 79%

Row | Compound | survival
76 | O=C(c1ccccc1Cl)n1cc(Cl)cn1 | 95%
77 | CC(CNC(=O)CCn1c(=O)c2cccn2c2ccc(F)cc21)c1ccccc1 (stereo not drawn) | 34% (active)
78 | O=C(NCCc1ccccc1)c1ccc2c(c1)N(Cc1ccc(F)cc1)C(=O)CS2 | 74%
79 | Cc1cccc(N2CCN(c3nc4ccccc4c4nc(-c5ccccc5)nn34)CC2)c1C | 92%
80 | CCCCN(C)C(=O)Cn1ncc2c([nH]c3ccc(C)cc32)c1=O | 70%
81 | CS(=O)(=O)N1CCc2cc(C(=O)NCc3ccccc3)ccc21 | 81%
82 | CCc1ccc(NC(=O)CSC2=Nc3ccccc3C3=NC(CCC(=O)NCCc4ccccc4)C(=O)N23)cc1 (stereo not drawn) | 81%
83 | O=C(Nc1ccc(F)cc1Cl)n1ncc2cc(Cl)ccc21 | 13% (active)
84 | Cc1ccccc1NC(=O)CSCn1nnc2c(=O)[nH]c(Cc3ccc(F)cc3)nc21 | 55%
85 | Cn1ncc2c(Nc3cccc(F)c3)ncnc21 | 117%
86 | Cc1cc(C)cc(NC(=O)N2CCN(C(=O)c3nsc4ccccc34)CC2)c1 | 88%
87 | CCc1ccc(NC(=O)Cn2ccn(-c3ccc(OC)cc3)c(=O)c2=O)cc1 | 67%
88 | Cc1ccc(-c2nc3c(cnn3-c3ccccc3)c(=O)n2-c2cccc(Cl)c2)cc1 | 33% (active)
89 | COC(=O)c1scc(-c2ccc(C)cc2)c1S(=O)(=O)N1CCN(c2ccc(OC)cc2)CC1 | 60%
90 | CC(=O)c1c(C)n(-c2cccc(Cl)c2)c2ccc(OC(=O)c3ccccc3)cc12 | 77%
91 | CCOc1cccc(C(=O)Nc2nnc(S(=O)(=O)N(C)c3ccc(C)cc3)s2)c1 | 75%
92 | O=C(Nc1nnc(S(=O)(=O)N2CCCc3ccccc32)s1)c1ccccc1Cl | 28% (active)
93 | CC(=O)c1ccc(N2CCN(C(=O)Nc3cn(CC(C)C)c(=O)c4ccccc34)CC2)cc1 | 80%
94 | COc1ccc2oc(=O)c(C(=O)NCc3ccco3)cc2c1 | 100%
95 | COc1ccc(OC)c(NC(=O)CN(c2ccccc2OC)S(=O)(=O)c2ccc(C)cc2)c1 | 54%
96 | CCn1c(=O)cc(SCC(=O)Nc2ccc(C)c(F)c2)c2ccccc21 | 89%
97 | COc1ccc(S(=O)(=O)Nc2cc(-c3cn4ccccc4n3)ccc2C)cc1 | 102%
98 | Cc1ccc(NC(=O)CCCn2c(=O)c3cccn3c3ccccc32)cc1Cl | 68%
